# Experimental data as given in article PMC9911399, “Two distinct binding modes provide the RNA-binding protein RbFox with extraordinary sequence specificity”.
# Positions count from the first letter of the chain named. In all, about 16,000 sequences were measured (“ka relative to ugcaugu”: median about 0.096, highest 2% from about 0.35 on). The sample holds the highest values, similar sequences and a random draw of the others, so the mix is not that of the screen.
# T1: RBFOX1 RRM RbFoxmut (Fox-RRM*) (Homo sapiens, UniProt Q9NWB1 109-208, R118D;E147R;N151S;E152T)
# T1 sequence: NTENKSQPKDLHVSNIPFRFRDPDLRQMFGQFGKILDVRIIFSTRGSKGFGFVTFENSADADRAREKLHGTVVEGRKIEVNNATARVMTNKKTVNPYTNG
# B1: ACUUAUG (DNA:RNA)
# RNA: GGGAGACCGGAAUUCAGAUUGUCCACUUAUGUUAAAUCCCGUCGUAGCCACCA
# DNA 1: CAATCTGAATTCCGGTCTCCC
# DNA 2: TGGTGGCTACGACGGGATT
# B2: UCCAUGA (DNA:RNA)
# RNA: B1 RNA with A25U, U27C, U28A, A29U, U30G, G31A
# DNA 1: CAATCTGAATTCCGGTCTCCC
# DNA 2: TGGTGGCTACGACGGGATT
# B3: GGAGUCA (DNA:RNA)
# RNA: GGGAGACCGGAAUUCAGAUUGUCCGGAGUCAUUAAAUCCCGUCGUAGCCACCA
# DNA 1: CAATCTGAATTCCGGTCTCCC
# DNA 2: TGGTGGCTACGACGGGATT
# B4: CCAACAG (DNA:RNA)
# RNA: B1 RNA with A25C, U27A, U28A, A29C, U30A
# DNA 1: CAATCTGAATTCCGGTCTCCC
# DNA 2: TGGTGGCTACGACGGGATT
# B5: ACGGAGA (DNA:RNA)
# RNA: B1 RNA with U27G, U28G, U30G, G31A
# DNA 1: CAATCTGAATTCCGGTCTCCC
# DNA 2: TGGTGGCTACGACGGGATT
# B6: GAUCACA (DNA:RNA)
# RNA: B3 RNA with G26A, A27U, G28C, U29A
# DNA 1: CAATCTGAATTCCGGTCTCCC
# DNA 2: TGGTGGCTACGACGGGATT
# B7: GAUCCGG (DNA:RNA)
# RNA: B1 RNA with A25G, C26A, U28C, A29C, U30G
# DNA 1: CAATCTGAATTCCGGTCTCCC
# DNA 2: TGGTGGCTACGACGGGATT
# B8: CUUCGGA (DNA:RNA)
# RNA: B1 RNA with A25C, C26U, U28C, A29G, U30G, G31A
# DNA 1: CAATCTGAATTCCGGTCTCCC
# DNA 2: TGGTGGCTACGACGGGATT
# B9: AUGUCCC (DNA:RNA)
# RNA: B1 RNA with C26U, U27G, A29C, U30C, G31C
# DNA 1: CAATCTGAATTCCGGTCTCCC
# DNA 2: TGGTGGCTACGACGGGATT
# B10: AUGUGUG (DNA:RNA)
# RNA: B1 RNA with C26U, U27G, A29G
# DNA 1: CAATCTGAATTCCGGTCTCCC
# DNA 2: TGGTGGCTACGACGGGATT
# B11: AUGUGCG (DNA:RNA)
# RNA: B1 RNA with C26U, U27G, A29G, U30C
# DNA 1: CAATCTGAATTCCGGTCTCCC
# DNA 2: TGGTGGCTACGACGGGATT
# B12: AUGUGUC (DNA:RNA)
# RNA: B1 RNA with C26U, U27G, A29G, G31C
# DNA 1: CAATCTGAATTCCGGTCTCCC
# DNA 2: TGGTGGCTACGACGGGATT
# B13: AUGUGCC (DNA:RNA)
# RNA: B1 RNA with C26U, U27G, A29G, U30C, G31C
# DNA 1: CAATCTGAATTCCGGTCTCCC
# DNA 2: TGGTGGCTACGACGGGATT
# B14: AUGUGUU (DNA:RNA)
# RNA: B1 RNA with C26U, U27G, A29G, G31U
# DNA 1: CAATCTGAATTCCGGTCTCCC
# DNA 2: TGGTGGCTACGACGGGATT
# B15: CAUACAC (DNA:RNA)
# RNA: B1 RNA with A25C, C26A, U28A, A29C, U30A, G31C
# DNA 1: CAATCTGAATTCCGGTCTCCC
# DNA 2: TGGTGGCTACGACGGGATT
# B16: GUCUAGC (DNA:RNA)
# RNA: B1 RNA with A25G, C26U, U27C, U30G, G31C
# DNA 1: CAATCTGAATTCCGGTCTCCC
# DNA 2: TGGTGGCTACGACGGGATT
# B17: UUCCCGC (DNA:RNA)
# RNA: GGGAGACCGGAAUUCAGAUUGUCCUUCCCGCUUAAAUCCCGUCGUAGCCACCA
# DNA 1: CAATCTGAATTCCGGTCTCCC
# DNA 2: TGGTGGCTACGACGGGATT
# B18: CCCGCGA (DNA:RNA)
# RNA: B17 RNA with U25C, U26C, C28G, C31A
# DNA 1: CAATCTGAATTCCGGTCTCCC
# DNA 2: TGGTGGCTACGACGGGATT
# B19: CAUUCUU (DNA:RNA)
# RNA: B1 RNA with A25C, C26A, A29C, G31U
# DNA 1: CAATCTGAATTCCGGTCTCCC
# DNA 2: TGGTGGCTACGACGGGATT
# B20: AAAGCCC (DNA:RNA)
# RNA: B3 RNA with G25A, G26A, U29C, A31C
# DNA 1: CAATCTGAATTCCGGTCTCCC
# DNA 2: TGGTGGCTACGACGGGATT
# B21: ACGCAGA (DNA:RNA)
# RNA: B1 RNA with U27G, U28C, U30G, G31A
# DNA 1: CAATCTGAATTCCGGTCTCCC
# DNA 2: TGGTGGCTACGACGGGATT
# B22: ACGCGCA (DNA:RNA)
# RNA: B1 RNA with U27G, U28C, A29G, U30C, G31A
# DNA 1: CAATCTGAATTCCGGTCTCCC
# DNA 2: TGGTGGCTACGACGGGATT
# B23: ACGCGUC (DNA:RNA)
# RNA: B1 RNA with U27G, U28C, A29G, G31C
# DNA 1: CAATCTGAATTCCGGTCTCCC
# DNA 2: TGGTGGCTACGACGGGATT
# B24: ACGCAUG (DNA:RNA)
# RNA: B1 RNA with U27G, U28C
# DNA 1: CAATCTGAATTCCGGTCTCCC
# DNA 2: TGGTGGCTACGACGGGATT
# B25: ACGCAUA (DNA:RNA)
# RNA: B1 RNA with U27G, U28C, G31A
# DNA 1: CAATCTGAATTCCGGTCTCCC
# DNA 2: TGGTGGCTACGACGGGATT
# B26: ACGCAUC (DNA:RNA)
# RNA: B1 RNA with U27G, U28C, G31C
# DNA 1: CAATCTGAATTCCGGTCTCCC
# DNA 2: TGGTGGCTACGACGGGATT
# B27: UCAUUGC (DNA:RNA)
# RNA: B17 RNA with U26C, C27A, C28U, C29U
# DNA 1: CAATCTGAATTCCGGTCTCCC
# DNA 2: TGGTGGCTACGACGGGATT
# B28: GAUAGUG (DNA:RNA)
# RNA: B1 RNA with A25G, C26A, U28A, A29G
# DNA 1: CAATCTGAATTCCGGTCTCCC
# DNA 2: TGGTGGCTACGACGGGATT
# B29: CGAUAGA (DNA:RNA)
# RNA: B3 RNA with G25C, G28U, U29A, C30G
# DNA 1: CAATCTGAATTCCGGTCTCCC
# DNA 2: TGGTGGCTACGACGGGATT
# B30: UGGUAGA (DNA:RNA)
# RNA: B1 RNA with A25U, C26G, U27G, U30G, G31A
# DNA 1: CAATCTGAATTCCGGTCTCCC
# DNA 2: TGGTGGCTACGACGGGATT
# B31: UGGUAUC (DNA:RNA)
# RNA: B1 RNA with A25U, C26G, U27G, G31C
# DNA 1: CAATCTGAATTCCGGTCTCCC
# DNA 2: TGGTGGCTACGACGGGATT
# B32: UGGUAUG (DNA:RNA)
# RNA: B1 RNA with A25U, C26G, U27G
# DNA 1: CAATCTGAATTCCGGTCTCCC
# DNA 2: TGGTGGCTACGACGGGATT
# B33: UGGUAGC (DNA:RNA)
# RNA: B17 RNA with U26G, C27G, C28U, C29A
# DNA 1: CAATCTGAATTCCGGTCTCCC
# DNA 2: TGGTGGCTACGACGGGATT
# B34: UGGUAUA (DNA:RNA)
# RNA: B1 RNA with A25U, C26G, U27G, G31A
# DNA 1: CAATCTGAATTCCGGTCTCCC
# DNA 2: TGGTGGCTACGACGGGATT
# B35: UGGUAAA (DNA:RNA)
# RNA: B1 RNA with A25U, C26G, U27G, U30A, G31A
# DNA 1: CAATCTGAATTCCGGTCTCCC
# DNA 2: TGGTGGCTACGACGGGATT
# Biological target: T1, RBFOX1 RRM RbFoxmut (Fox-RRM*)
# Experiment: EMSA; HiTS-Eq, 1 nM pool, 10 min; buffer printed only for the single-RNA assays: 10 mM Tris pH 7.5, 150 mM NaCl, 3.4 mM EDTA, 0.001% NP-40, 30 C
# Details: tags: His6 N-terminal (pET28a); label: 5' 32P
# Method in brief: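 Purified wild-type or mutant RbFox RRM at increasing concentrations was equilibrated with 1 nM of 5′-radiolabelled RNA carrying 7 randomized nucleotides for 10 min in 50 µL. Unbound RNA was separated by 8% native PAGE and sequenced. Relative association constants came from read-count changes of each RNA species compared with the control reaction, normalised to the cognate motif.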
row,Binder,binding signal
1,B1,0.125 KA relative to UGCAUGU
2,B2,0.11 KA relative to UGCAUGU
3,B3,0.0995 KA relative to UGCAUGU
4,B4,0.108 KA relative to UGCAUGU
5,B5,0.0992 KA relative to UGCAUGU
6,B6,0.0738 KA relative to UGCAUGU
7,B7,0.06 KA relative to UGCAUGU
8,B8,0.0749 KA relative to UGCAUGU
9,B9,0.0715 KA relative to UGCAUGU
10,B10,0.443 KA relative to UGCAUGU
11,B11,0.231 KA relative to UGCAUGU
12,B12,0.289 KA relative to UGCAUGU
13,B13,0.372 KA relative to UGCAUGU
14,B14,0.174 KA relative to UGCAUGU
15,B15,0.0927 KA relative to UGCAUGU
16,B16,0.0934 KA relative to UGCAUGU
17,B17,0.0732 KA relative to UGCAUGU
18,B18,0.0823 KA relative to UGCAUGU

row,Binder,binding signal
1,B19,0.101 KA relative to UGCAUGU
2,B20,0.066 KA relative to UGCAUGU
3,B21,0.106 KA relative to UGCAUGU
4,B22,0.15 KA relative to UGCAUGU
5,B23,0.0969 KA relative to UGCAUGU
6,B24,0.844 KA relative to UGCAUGU
7,B25,0.152 KA relative to UGCAUGU
8,B26,0.355 KA relative to UGCAUGU
9,B27,0.12 KA relative to UGCAUGU
10,B28,0.126 KA relative to UGCAUGU
11,B29,0.101 KA relative to UGCAUGU
12,B30,0.128 KA relative to UGCAUGU
13,B31,0.356 KA relative to UGCAUGU
14,B32,1.27 KA relative to UGCAUGU
15,B33,0.102 KA relative to UGCAUGU
16,B34,0.157 KA relative to UGCAUGU
17,B35,0.0843 KA relative to UGCAUGU
